system: SgK110; conditions: Compound Concentration (nM):1000
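Further: KINOMEscan scanMAX binding as percent activity remaining versus control; lower means stronger binding.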

Row | SMILES | Percent Control [%]
1 | COc1cc(C=NNc2ncnc3c2cnn3-c2ccccc2)ccc1O [GW513184X] | 100
2 | CCS(=O)(=O)c1ccc(OC)c(Nc2ncc(-c3cccc(OC)c3)o2)c1 [GW580509X] | 100
3 | Cl.O=C(Nc1ccc(Oc2ccc3[nH]c(NC(=O)c4ccco4)nc3c2)cc1)Nc1cc(C(F)(F)F)ccc1F [GW683134A] | 100
4 | CN1CCN(C(=O)c2ccc(NC(=O)Nc3ccc(N(C)c4ccnc(Nc5ccc(CS(C)(=O)=O)cc5)n4)cc3)cc2)CC1.Cl [GW830263A] | 89
5 | COc1cc(N2CCN(C(C)C)CC2)ccc1Nc1nc(Nc2ccc(F)cc2C(=O)NC[C@@H](O)CO)c2cc[nH]c2n1 [GSK1392956A] | 100
6 | C[C@@H](Oc1cc(-n2cnc3ccc(OC4CCN(C)CC4)cc32)sc1C(N)=O)c1ccccc1Cl [GSK579289A] | 100
7 | COc1ccc2cc(-c3c(-c4ccncc4)nc(-c4ccc(S(C)(=O)=O)cc4C)n3C)ccc2c1 [SB-633825] | 85
8 | COC(=O)Nc1nc2ccc(Oc3ccc(NC(=O)Nc4cc(C(F)(F)F)ccc4F)cc3)cc2s1.Cl [GW693917A] | 100
9 | CN(C)CCNC(=O)Nc1ccc(N(C)c2ccnc(Nc3ccc(CS(C)(=O)=O)cc3)n2)cc1.Cl [GW830900A] | 47
10 | COc1cc(/C=N/Nc2ncnc3[nH]ncc23)ccc1O [GW578748X] | 100
11 | COc1cc2ncn(-c3cc(O[C@H](C)c4ccccc4Cl)c(C(N)=O)s3)c2cc1OC [GSK237701A] | 100
12 | CN(C)c1cc2c(Nc3ccc4c(cnn4Cc4ccccc4)c3)ncnc2cn1 [GW282974X] | 100
13 | Cl.O=S1CCN(Cc2ccc(-c3ccc4ncnc(Nc5ccc(OCc6ccccc6)c(F)c5)c4c3)o2)CC1 [GW576924A] | 100
14 | CCc1ccc(Oc2nccc(-c3c(-c4ccc(F)cc4)ncn3C3CCNCC3)n2)cc1 [SB-242719] | 100
15 | Nc1ncnc2occ(-c3ccc(NC(=O)Nc4cc(C(F)(F)F)ccc4F)cc3)c12 [GW770249X] | 100
16 | Cl.O=C(O[C@H]1CN[C@H](C#Cc2cc3ncnc(Nc4ccc5c(cnn5Cc5ccccc5)c4)c3s2)C1)N1CCOCC1 [GSK200398A] | 100
17 | Cl.c1ccc(Cc2nc3ccc(Nc4ncnc5ccccc45)cc3[nH]2)cc1 [GR269666A] | 100
18 | COc1ccc2c(-c3ccnc(Nc4cccc(OC(F)(F)F)c4)n3)cnn2n1 [GW810372X] | 100
19 | COc1cccc(-c2c[nH]c3c(N/N=C/c4ccncc4)ncnc23)c1 [GW814408X] | 87
20 | CCn1c(-c2nonc2N)nc2c(C#CC(C)(C)O)nc(OCCNC)cc21.Cl [GSK949675] | 100

Row | SMILES | Percent Control [%]
21 | NS(=O)(=O)c1ccc(Nc2ncc(-c3ccccc3)o2)cc1 [GW572399X] | 100
22 | COc1ccc(COc2ccc(Cc3cnc(N)nc3N)cc2OC)cc1 [GW632580X] | 100
23 | CC(C)COC(=O)c1ccc2c(c1)/C(=C/Nc1ccc(S(N)(=O)=O)cc1)C(=O)N2 [GW416981X] | 100
24 | Cl.O=C(Nc1ccc(Oc2ccc3[nH]c(NC(=O)c4ccccc4)nc3c2)cc1)Nc1cc(C(F)(F)F)ccc1F [GW709042A] | 100
25 | COc1cccc(-n2ncc3c(N/N=C/c4ccncc4)ncnc32)c1 [GW784752X] | 100
26 | NS(=O)(=O)c1ccc(N/N=C2\C(=O)Nc3ccc(Cl)cc32)cc1 [GW280670X] | 100
27 | O=C(Nc1n[nH]c2nc(-c3ccc(O)cc3)c(Br)cc12)C1CC1 [SB-725317] | 100
28 | CC1=C(C(=O)Nc2ccc3[nH]ncc3c2)C(c2ccc3ccccc3c2)CC(=O)N1 (stereo not shown) [GSK270822A] | 100
29 | Cc1cc(O)cc(C)c1/C=C/c1cncc(C(N)=O)c1 [GW435821X] | 100
30 | NS(=O)(=O)c1ccc(N/N=C2\C(=O)Nc3ccc(C(=O)NCc4ccncc4)cc32)cc1 [GW300657X] | 100
31 | C/C(Nc1ccc(S(N)(=O)=O)cc1)=C1/C(=O)Nc2ccccc21 [GW335962X] | 100
32 | CC1=C(C(=O)Nc2ccc3[nH]ncc3c2)C(c2ccc(Cl)c(Cl)c2)CC(=O)N1 (stereo not shown) [GSK299115A] | 100
33 | CCS(=O)(=O)c1ccc(OC)c(Nc2ncc(-c3cccc(F)c3)o2)c1 [GW621970X] | 100
34 | COc1ccccc1-c1cc(/C=C2\C(=O)Nc3ncc(Br)cc32)cc(Br)c1O [GW442130X] | 100
35 | NS(=O)(=O)c1ccc(N/N=C2\C(=O)Nc3ccc(C(=O)NCCc4c[nH]cn4)cc32)cc1 [GW300660X] | 100
36 | O=C1Nc2ccc(C(=O)c3ccco3)cc2C1=Cc1cc(Cl)c(O)c(Cl)c1 [GW406108X] | 100
37 | COc1cc(C)c(N(C)C(=O)CN(C)C)cc1Nc1nc(Nc2cccc(F)c2C(N)=O)c2cc[nH]c2n1 [GSK2219385] | 100
38 | NS(=O)(=O)c1ccc(N/N=C2\C(=O)Nc3ccc(-c4cnco4)cc32)cc1 [GW276655] | 73
39 | COc1ccc2[nH]c3c4[nH]c5ccc(OC)cc5c4c4c(c3c2c1)C(=O)NC4=O [GW296115X] | 100
40 | COc1cc2ncnc(Nc3ccc4c(cnn4Cc4ccccc4)c3)c2cc1OC.Cl [GW282449A] | 100
